# Test results published in PubChem BioAssay (Tox21).
# Active and inactive are the calls of the source. The call rests on the fitted dose curve; in most records, active means well fitted cell-killing curve with a large enough effect in the repeat runs; inconclusive means weak or mixed curves, or effect the other way; inactive means flat fitted curve, though single readings scatter.
# Assay: qHTS assay to identify small molecule HDAC inhibitors - cell viability counter screen (AID 1259365); further: nearly all actives have a fitted effect of over 50% in size
# Settings: HCT-116 viability, CellTiter-Glo ATP luminescence, 2 h; series mostly up to 92.4 µM
# Excerpt: U.S. Tox21 Program National Center for Advancing Translational Sciences [NCATS] NIH Chemical Genomics Center [NCGC] U.S. Environmental Protection Agency [EPA] National Institutes of Environmental Health Sciences [NIEHS] National Toxicology Program [NTP] U.S. Food and Drug Administration [FDA] Tox21 Assay Overview: Histone deacetylases (HDACs) are a group of epigenetic enzymes that regulate gene expression by histone deacetylation. HDACs are capable of introducing epigenetic modifications and such aberrations contribute to the onset and progression of several human diseases, thus making HDACs a popular therapeutic target. For identifying endogenous class I/II HDAC inhibitors a homogenous, luminogenic HDAC I/II cell based assay was used to measure the relative activity of class I and II HDACs from cells. Wild type HCT-116 cells were used to screen Tox21 compound libraries for identifying class I/II HDAC inhibitors.
# Tox21 Assay Protocol Summary: HCT-116 cells were dispensed at 1,500 per well in 5uL of culture medium into white solid bottom 1536-well plates (Greiner Bio-One, Monroe, NC) using a Multidrop Combi (Thermo Scientific, Waltham, MA) dispenser. The assay plates were incubated at 37 C and 5% CO2 for an overnight, and then 23nL of compounds dissolved in DMSO and positive control were transferred using a Pintool station (Wako, San Diego, CA). The assay plates were incubated at 37C and 5% CO2 for 2hr. After compound treatment, 4uL of CellTiter-Glo reagent (Promega Corporation, Madison, WI) was added to each well of the assay plates using Flying Reagent Dispenser (FRD, Aurora Discovery, San Diego, CA) and incubated the assay plates at room temperature for 30min. The luminescence signal was quantified using a ViewLux plate reader (Perkin Elmer, Shelton, CT).
row,SMILES,outcome
1,O=C(O)c1cccc(C(=O)O)c1C(=O)O,inactive
2,CCOC(OCC)OCC,inactive
3,COc1ccc(/C(C)=C/C(=O)O)c(OC)c1,inactive
4,CC1(COc2ccc(CC3SC(=O)NC3=O)cc2)CCCCC1 (stereo not given),inactive
5,CC(=O)Nc1ccccc1O,inactive
6,O=C(O)c1ccccc1[N+](=O)[O-],inactive
7,[O-][n+]1ccc(Cl)cc1,inactive
8,CCc1ccc2c(c1)C(=O)c1ccccc1C2=O,inactive
9,CC(C)(C)N,inactive
10,CC(C)=CCC/C(C)=C/C=N/O,inactive
11,C/C(=C\C(C)CC(C)CC(C)C)C1CC(=O)OC1=O (stereo not given),inactive
12,O=C1C=CCCC1,inactive
13,COc1cccc([C@H](O)C2CCN(CCc3ccc(F)cc3)CC2)c1OC,inactive
14,CC(C)CCCCCOC(=O)CS,inactive
15,O=C(c1ccc(Cl)cc1)c1ccc(Cl)cc1,inactive
16,Cc1c(Nc2ncccc2C(=O)O)cccc1C(F)(F)F,inactive
17,CC(C)Oc1ccccc1O,inactive
18,Cc1nc2sccn2c(=O)c1CCN1CCC(=C(c2ccc(F)cc2)c2ccc(F)cc2)CC1,inactive
19,CCCC1CCCC(=O)O1 (stereo not given),inactive
20,CC(=O)c1ccc(Cl)c(Cl)c1Cl,inactive

row,SMILES,outcome
1,O=C(O)c1cccnc1Nc1cccc(C(F)(F)F)c1,inactive
2,COC(=O)Cc1cccc2ccccc12,inactive
3,O=C(Nc1ccc2c(c1)Cc1ccccc1-2)C(F)(F)F,inactive
4,CC(C)(O)C(=O)O,inactive
5,CC1(C)C(=O)NC(=O)N1CO,inactive
6,CC(=O)OCC(=O)[C@@]1(O)CC[C@H]2[C@@H]3CCC4=CC(=O)C=C[C@]4(C)[C@@]3(F)[C@@H](O)C[C@@]21C,inactive
7,Cc1cccc(C)c1NC(=O)CN1CCCC1,inactive
8,CCCc1ccc(OC)cc1,inactive
9,Cc1c(-c2cccnc2)c2ccccc2n1CCCCC(=O)O,inactive
10,CC(C)(C)c1ccc(CCC=O)cc1,inactive
11,CC(C)C/C=C(\C=O)c1ccccc1,inactive
12,CCCOC(C)=O,inactive
13,COc1cc(C)c(Cc2cnc(N)nc2N)cc1OC,inactive
14,CCOC(=O)CC(O)(CC(=O)OCC)C(=O)OCC,inactive
15,CO[C@@H]1[C@@H](O[C@@H]2O[C@H](C)[C@@H](O[C@H]3C[C@@](C)(O)[C@@H](O)[C@H](C)O3)[C@H](N(C)C)[C@H]2O)[C@@H](CC=O)C[C@@H](C)[C@@H](O[C@@H]2CC[C@H](N(C)C)[C@@H](C)O2)/C=C/C=C/C[C@@H](C)OC(=O)C[C@H]1OC(C)=O,inactive
16,OCC(O)c1ccccc1 (stereo not given),inactive
17,COc1ccnc2c1CCCCC2S(=O)c1nc2ccccc2[nH]1 (stereo not given),inactive
18,COc1ccc(C(=O)Nc2ccccc2)cc1[N+](=O)[O-],inactive
19,O=C(OCCOCCOCCOC(=O)c1ccccc1)c1ccccc1,inactive
20,CCC(CC)C(=O)O,inactive
